# Laboratory results taken from PubChem BioAssay (NCATS).
# Records with an inconclusive call do not appear. A call without a number means that no potency is given here. The source made the active and inactive calls. The call rests on the fitted dose curve; in most records, active means well fitted curve in the direction sought with a large enough effect; inconclusive means small, poorly fitted or top-dose-only effect, or another doubt; inactive means no such curve, though single readings can be large; an effect the other way counts as inactive or inconclusive.
# Tests used:
# [1] = qHTS to identify inhibitors of the type 1 interferon - major histocompatibility complex class I in skeletal muscle: primary screen against the NCATS LOPAC collection (AID 1347405);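 further: lytic HiBiT luminescence reporting HLA-B protein level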
# Procedure, shortened: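 Cells: C25cl48 human myoblasts, HiBiT-tagged HLA-B*08:01, stimulated with IFN-beta 4.0 ng/ml. Compounds are titrated 1:4.3 over 7 points from 46 uM final and incubated 24 hrs; endogenous MHC class I is quantified by HiBiT lytic luminescence.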
# [2] = qHTS to identify inhibitors of the type 1 interferon - major histocompatibility complex class I in skeletal muscle: primary screen against the NCATS Pharmaceutical Collection (AID 1347407);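 further: luminescence of HiBiT knocked into endogenous HLA-B as interferon-induced MHC class I level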; further: potency means the concentration at half of the fitted maximal effect
# Procedure, shortened: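 Cells were seeded with 4 ng/ml IFN-beta, incubated 1 h, then dosed with compounds over eight 1:5 steps up to 46 uM final. After 24 h at 37 C, HiBiT lytic reagent was added and luminescence read after 10 min lysis in the dark.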
# [3] = qHTS to identify inhibitors of the type 1 interferon - major histocompatibility complex class I in skeletal muscle: primary screen against the NCATS Mechanism Interrogation Plate v5.0 (MIPE) Libary (AID 1347411); further: nearly all actives have a fitted effect of over 65% in size; further: potency means the concentration at half of the fitted maximal effect
# Procedure, shortened: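 Cells were genome-edited human myoblasts carrying a HiBit tag on endogenous HLA-B. They were treated with IFN-beta (4.0 ng/ml) and titrated compounds (top 46 uM) for 24 hrs before lytic HiBiT detection.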
# [4] = target: Protein phosphatase 1D (Homo sapiens) (UniProt O15297); experiment: RapidFire Mass Spectrometry qHTS Assay for Modulators of WT P53-Induced Phosphatase 1 (WIP1) (AID 1347424);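 further: amount of dephosphorylated VEPPL-S-QETFS peptide product formed by WIP1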; further: potency means the concentration at half of the fitted maximal effect
# Sequence of Protein phosphatase 1D (Homo sapiens) (O15297 whole entry, looked up): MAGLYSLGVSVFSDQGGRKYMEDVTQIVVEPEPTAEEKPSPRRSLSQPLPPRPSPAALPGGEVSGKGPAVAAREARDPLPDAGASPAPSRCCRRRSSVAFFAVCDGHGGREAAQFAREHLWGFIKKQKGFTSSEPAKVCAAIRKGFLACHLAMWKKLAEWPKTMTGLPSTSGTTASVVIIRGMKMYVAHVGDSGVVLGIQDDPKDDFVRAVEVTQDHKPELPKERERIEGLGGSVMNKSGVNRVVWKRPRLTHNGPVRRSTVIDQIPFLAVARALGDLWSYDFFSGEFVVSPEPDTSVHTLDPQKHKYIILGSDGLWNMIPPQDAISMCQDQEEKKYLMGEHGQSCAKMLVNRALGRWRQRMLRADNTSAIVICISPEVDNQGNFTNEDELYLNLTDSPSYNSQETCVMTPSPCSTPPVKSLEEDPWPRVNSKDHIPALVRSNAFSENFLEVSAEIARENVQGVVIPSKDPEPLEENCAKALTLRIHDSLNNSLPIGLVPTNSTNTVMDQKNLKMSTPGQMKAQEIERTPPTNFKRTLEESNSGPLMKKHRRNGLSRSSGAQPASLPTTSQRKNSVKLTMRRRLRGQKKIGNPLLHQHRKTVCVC
# Procedure, shortened: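 10 nM WIP1 preincubated with compounds 1 hr at room temperature in pH 7.5 Tris buffer with 30 mM MgCl2, 1 mM TCEP; 2 uM VEPPL-pS-QETFS phosphopeptide for 5 min, formic acid quench; dephosphorylated product quantified by RapidFire MS against labelled standard.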
# [5] = target: Protein phosphatase 1D (Homo sapiens) (UniProt O15297); experiment: Rhodamine-PBP qHTS Assay for Modulators of WT P53-Induced Phosphatase 1 (WIP1) (AID 1347425)
# Procedure, shortened: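 Steps: enzyme with Rh-PBP sensor and compounds, room-temperature incubation of 1 hr, baseline read, addition of VEPPL-pS-QETFS (10 uM final), kinetic fluorescence reads at 525/598 nm. Activity equals final minus baseline signal.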
# [6] = qHTS for inhibitors of ER calcium dysfunction: SERCaMP assay screened against the NCATS CANVASS Library (AID 1347393);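 further: series mostly up to about 77 µM; lower secreted reporter signal means inhibitor of ER calcium depletion; nearly all actives have a fitted effect of over 40% in size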
# Procedure, shortened: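 SH-SY5Y GLuc-SERCaMP, 1000 cells/well, 4 h attach; cpd 16 h, 37C/5% CO2; thapsigargin (added as 6x 600 nM) 4 h; coelenterazine; luminescence. Reduced reporter release = ER Ca stabilization.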
# [7] = Vero-766 cells viability qHTS against the NCATS CANVASS Library: Counterscreen for Zika virus inhibition assay (AID 1347394); further: series mostly up to about 46 µM; nearly all actives have a fitted effect of over 60% in size
# Procedure, shortened: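 This cytotoxicity counterscreen uses African green monkey Vero 766 cells in the absence of Zika virus. Compounds are incubated with cells for 72 h, and ATP-based luminescence reports viability.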
# [8] = qHTS for inhibitors of Wild type Zika virus screened against the NCATS CANVASS Library (AID 1347396);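 further: ATP luminescence of surviving cells so rescue from viral cell killing; series mostly up to about 46 µM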
# Excerpt: Natural products and their derivatives continue to be wellsprings of nascent therapeutic potential. However, many laboratories have limited resources for biological evaluation, leaving their previously isolated or synthesized compounds largely or completely untested. To address this issue, the Canvass library of natural products was assembled (https://tripod.nih.gov/canvass), in collaboration with academic and industry researchers, for quantitative high-throughput screening (qHTS) across a diverse set of cell-based and biochemical assays. […] The library was formatted into 1536-well plates and evaluated in 50 qHTS (in an 11-pnt concentration series) bioassays with broad scope of disease-relevant mechanisms. The resulting data set from 50 different assays was then systematically analyzed to identify overall trends and specific natural products with interesting biological activities. […]
# Zika virus infection assay protocol: 1. […] In a biosafety cabinet, the desired MOI Zika virus was calculated and 2 uL of 2.5x Zika virus was dispensed into columns 1, 2 and 5 - 48 using the Multidrop Combi dispenser. […] Luminescence signal was obtained via the ViewLux plate reader (Perkin Elmer) using the clear emission filter and 1x binning, 2 seconds exposure settings.
# [9] = Viability qHTS for inhibitors of the SERCaMP assay screened against the NCATS CANVASS Library (AID 1347400); further: series mostly up to about 92 µM; nearly all actives have a fitted effect of over 70% in size
# Procedure, shortened: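 Cytotoxicity counter-screen: ATP content (CellTiter-Glo luminescence) of SH-SY5Y-GLuc SERCaMP MJH297 cells after 48 h at 37C with compounds in an 11-point qHTS series.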
# [10] = Redox Reaction Profiling qHTS: Assay Interference Panel against the NCATS CANVASS Library (AID 1347401)
# Procedure, shortened: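 Compounds in 11-point series incubated with 5 uM resazurin and 200 uM DTT in 50 mM HEPES pH 7.3, 50 mM NaCl. Resorufin fluorescence (Ex 525/Em 598) read before and after 15 min in the dark.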
structure (smiles),measurement,setting,value
CC(CCc1ccccc1)NCC(O)c1ccc(O)c(C(N)=O)c1 (stereo not given),outcome,[1],inactive
CN(C)CC/C=C1/c2ccccc2COc2ccc(CC(=O)O)cc21,Potency,[2],inactive
same,Potency,[3],inactive
same,Potency,[4],inactive
same,outcome,[5],inactive
CNCCC(Oc1ccccc1C)c1ccccc1 (stereo not given),outcome,[1],inactive
C[N+]1(CCCCC[N+]2(C)CCCC2)CCCC1,outcome,[1],inactive
COc1cc(C=C2CCC/C(=C\c3ccc(O)c(OC)c3)C2=O)ccc1O,Potency,[2],14.9 µM (active)
same,Potency,[4],inactive
CC(C)=CCC1C(=O)N(c2ccccc2)N(c2ccccc2)C1=O,Potency,[2],18.7 µM (active)
CC(=O)O[C@]1(C(C)=O)CC[C@H]2[C@@H]3C[C@H](C)C4=CC(=O)CC[C@]4(C)[C@H]3CC[C@@]21C,Potency,[2],inactive
same,Potency,[3],inactive
same,Potency,[4],inactive
same,outcome,[5],inactive
O=C1CCC(c2ccc(-n3ccnc3)cc2)=NN1,outcome,[1],inactive
CC(=O)O[C@H]1C[C@@H]2CC[C@@H]3[C@H](CC[C@@]4(C)[C@H]3C[C@H]([N+]3(C)CCCCC3)[C@@H]4OC(C)=O)[C@@]2(C)C[C@@H]1[N+]1(C)CCCCC1,outcome,[1],inactive
N[C@@H](Cc1cnc[nH]1)C(=O)O,outcome,[1],inactive
CC(C)COC(=O)OCN1C(=O)CN(CCN2CC(=O)N(COC(=O)OCC(C)C)C(=O)C2)CC1=O,outcome,[1],inactive
C1CCc2nnnn2CC1,outcome,[1],inactive
CC[C@H](C)C(=O)O[C@H]1CCC=C2C=C[C@H](C)[C@H](CC[C@@H]3C[C@@H](O)CC(=O)O3)[C@H]21,outcome,[1],inactive
same,Potency,[3],inactive
CCCC1O[C@@H]2C[C@H]3[C@@H]4CCC5=CC(=O)C=C[C@]5(C)[C@H]4[C@@H](O)C[C@]3(C)[C@]2(C(=O)CO)O1 (stereo not given in full),outcome,[1],inactive
CC(C)(C)CC(C)(C)c1ccc(O)c(Cc2ccc(Cl)cc2Cl)c1,Potency,[2],inactive
same,Potency,[4],inactive
N[C@H](CO)C(=O)O,outcome,[1],inactive
Nc1ccn([C@@H]2O[C@H](CO)[C@@H](O)C2(F)F)c(=O)n1,Potency,[2],inactive
same,Potency,[3],inactive
same,Potency,[4],inactive
same,outcome,[5],inactive
O=C(O)c1cc2cc(Cc3cccnc3)ccc2o1,outcome,[1],inactive
CC1(C)O[C@@H]2C[C@H]3[C@@H]4C[C@H](F)C5=CC(=O)C=C[C@]5(C)[C@H]4[C@@H](O)C[C@]3(C)[C@]2(C(=O)CO)O1,Potency,[2],inactive
same,Potency,[3],inactive
same,Potency,[4],inactive
same,outcome,[5],inactive
COc1c(C)c2c(c(O)c1C/C=C(\C)CCC(=O)O)C(=O)OC2,Potency,[2],inactive
same,Potency,[3],inactive
same,Potency,[4],inactive
same,outcome,[5],inactive
CC1(C)O[C@@H]2C[C@H]3[C@@H]4C[C@H](F)C5=CC(=O)CC[C@]5(C)[C@H]4[C@@H](O)C[C@]3(C)[C@]2(C(=O)CO)O1,Potency,[2],inactive
same,Potency,[4],inactive
same,outcome,[5],inactive
CN1CCC[C@@H]1c1cccnc1,outcome,[6],inactive
same,outcome,[7],inactive
same,outcome,[8],inactive
same,outcome,[9],inactive
same,outcome,[10],inactive
same,Potency,[2],inactive
same,Potency,[4],inactive
same,outcome,[5],inactive
CCCCCCc1ccc(O)cc1O,Potency,[2],inactive
same,Potency,[4],inactive
CN1C2CCC1CC(OC(=O)c1c[nH]c3ccccc13)C2 (stereo not given),outcome,[1],inactive
CC/C(=C(/CC)c1ccc(O)cc1)c1ccc(O)cc1,Potency,[2],inactive
same,Potency,[3],inactive
same,Potency,[4],15.8 µM (active)
COC(=O)[C@@H]1CC2=CC(=O)CC[C@]2(C)[C@@]23O[C@@H]2C[C@@]2(C)[C@@H](CC[C@@]24CCC(=O)O4)[C@H]13,Potency,[2],inactive
same,Potency,[3],inactive
same,Potency,[4],inactive
same,outcome,[5],inactive
CCCn1c(=O)[nH]c(=O)c2[nH]cnc21,outcome,[1],inactive
CC(=O)N(O)CCCCCNC(=O)CCC(=O)N(O)CCCCCNC(=O)CCC(=O)N(O)CCCCCN,Potency,[2],inactive
same,Potency,[3],inactive
same,Potency,[4],inactive
same,outcome,[5],inactive
COC(=O)[C@H]1[C@H]2C[C@H]3c4[nH]c5ccccc5c4CCN3C[C@H]2CC[C@@H]1O,outcome,[1],inactive
Nc1cc(Cl)c(NC2=NCCN2)c(Cl)c1,outcome,[1],inactive
Oc1ccc(O)cc1,outcome,[1],inactive
same,Potency,[2],inactive
same,Potency,[4],inactive
same,outcome,[5],inactive
CC1(C)CCC(NC(=O)[C@@H](N)CCC(=O)O)CC1,outcome,[1],inactive
C/C=C(/C(=C/C)c1ccc(O)cc1)c1ccc(O)cc1,Potency,[2],inactive
COc1cccc2c1C(=O)c1c(O)c3c(c(O)c1C2=O)C[C@@](O)(C(=O)CO)C[C@@H]3O[C@H]1C[C@H](N)[C@H](O)[C@H](C)O1,Potency,[2],23.6 µM (active)
same,Potency,[3],829 nM (active)
same,Potency,[4],inactive
same,outcome,[5],inactive
CCC(NC(C)C)C(O)c1ccc(O)c(O)c1 (stereo not given),outcome,[1],inactive
C[C@@H](CN(C)C)CN1c2ccccc2Sc2ccccc21,Potency,[2],inactive
same,Potency,[4],inactive
same,outcome,[5],inactive
N[C@@H](CCC(=O)N[C@@H](CS)C(=O)NCC(=O)O)C(=O)O,Potency,[2],inactive
same,Potency,[4],inactive
same,outcome,[5],inactive
O=C1OC2(c3ccc(O)cc3Oc3cc(O)ccc32)c2ccccc21,Potency,[2],inactive
same,Potency,[4],inactive
same,outcome,[5],inactive
CCCCCC=CCC=CCCCCCCCC(=O)OCC,Potency,[2],inactive
same,Potency,[4],inactive
same,outcome,[5],inactive
CCOc1ccc(NC(=O)CC(C)O)cc1 (stereo not given),Potency,[2],inactive
same,Potency,[4],inactive
same,outcome,[5],inactive
CC(=O)Nc1c(I)cc(I)c(C(=O)O)c1I,Potency,[2],inactive
same,Potency,[4],inactive
same,outcome,[5],inactive
CN(C)CCCOc1nn(Cc2ccccc2)c2ccccc12,Potency,[2],inactive
same,Potency,[4],inactive
same,outcome,[5],inactive
Cc1cccc(C)c1NC(=O)CN1CCN(CCCC(c2ccc(F)cc2)c2ccc(F)cc2)CC1,Potency,[2],inactive
same,Potency,[4],inactive
same,outcome,[5],inactive
CNC(=O)CN(CCN(CCN(CC(=O)[O-])CC(=O)NC)CC(=O)[O-])CC(=O)[O-].O.[Gd+3],Potency,[2],inactive
same,Potency,[4],inactive
same,outcome,[5],inactive
CCCCCCCCCCCCCCCCCC(=O)OCC(O)CO (stereo not given),Potency,[2],inactive
same,Potency,[4],inactive
same,outcome,[5],inactive
CC(C)N=C(N)/N=C(\N)Nc1ccc(Cl)cc1,Potency,[2],inactive
same,Potency,[4],inactive
same,outcome,[5],inactive
